Records with an inconclusive call do not appear. Calls of active or inactive are those of the source. Rule for the calls: active = hit-call score of the fitted dose curve at least 0.9, where 1 is the maximum; inconclusive = response in the unintended direction; inactive = score below 0.9.
What was measured:
[1] = molecular target: Cellular tumor antigen p53 (Homo sapiens) (UniProt P04637); assay: TOX21_p53_BLA_p2_ratio: Tox21 HCT-116 p53 Agonism Beta-lactamase Assay, Ratio, Phase 2 (AID 2283592)
Chain of Cellular tumor antigen p53 (Homo sapiens) (P04637 whole entry, looked up): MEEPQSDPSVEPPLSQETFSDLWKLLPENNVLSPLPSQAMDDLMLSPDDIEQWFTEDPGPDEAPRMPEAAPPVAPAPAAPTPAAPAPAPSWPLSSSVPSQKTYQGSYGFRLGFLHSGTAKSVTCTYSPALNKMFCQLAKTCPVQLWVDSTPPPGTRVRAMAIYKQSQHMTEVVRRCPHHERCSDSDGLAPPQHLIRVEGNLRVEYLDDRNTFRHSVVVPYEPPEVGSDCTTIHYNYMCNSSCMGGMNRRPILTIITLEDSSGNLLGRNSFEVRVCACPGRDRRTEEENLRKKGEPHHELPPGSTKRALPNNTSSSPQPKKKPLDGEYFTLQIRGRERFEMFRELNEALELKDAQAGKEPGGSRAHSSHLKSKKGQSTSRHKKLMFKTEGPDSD
In short: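 Cleaved-to-uncleaved substrate ratio (460 vs 530 nm) measured in HCT116 cells with an inducible beta-lactamase reporter linked to p53 activity. Compounds incubated 16 h at 37C before 2 h room-temperature CCF4-AM loading.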

[2] = TOX21_p53_BLA_p3_viability: Viability Assessment in the Tox21 HCT-116 p53 Agonism Beta-lactamase Assay, Phase 3 (AID 2283593);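 note: cells exposed to compound for 16 h before reading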
In short: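 Cellular ATP was quantified by CellTiter-Glo luminescence, read after 30 min at room temperature. Beforehand, HCT116 cells (4000/well) received compound 5 h post-seeding, 217-fold diluted from DMSO, then incubated 16 h at 37C.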

[3] = molecular target: Cellular tumor antigen p53 (Homo sapiens) (UniProt P04637); assay: TOX21_p53_BLA_p3_ratio: Tox21 HCT-116 p53 Agonism Beta-lactamase Assay, Ratio, Phase 3 (AID 2283596)
In short: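 Cells were seeded at 4000/well, rested 5 h at 37C, then dosed with DMSO compound solutions (217-fold dilution) for 16 h. CCF4-AM substrate was loaded for 2 h at room temperature, and the 460/530 nm emission ratio was fitted for gain of signal versus DMSO.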

[4] = molecular target: Cellular tumor antigen p53 (Homo sapiens) (UniProt P04637); assay: TOX21_p53_BLA_p5_ratio: Tox21 HCT-116 p53 Agonism Beta-lactamase Assay, Ratio, Phase 5 (AID 2283599)
In short: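 Beta-lactamase reporter ratio (blue 460 nm over green 530 nm, 405 nm excitation) after 2 h CCF4-AM loading, in HCT-116 cells exposed 16 h at 37 C to compounds pinned at 217-fold dilution. Increases relative to DMSO baseline scored.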

[5] = molecular target: Cellular tumor antigen p53 (Homo sapiens) (UniProt P04637); assay: TOX21_p53_BLA_p4_ratio: Tox21 HCT-116 p53 Agonism Beta-lactamase Assay, Ratio, Phase 4 (AID 2283601)
In short: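 Signal is the blue/green (460nm/530nm) ratio of cleaved versus uncleaved CCF4-AM substrate, read after 2 h substrate loading. Cells were HCT116 carrying the p53-responsive beta-lactamase reporter, dosed 16 h at 37C, 5% CO2; CellTiter-Glo measured in parallel.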

[6] = TOX21_p53_BLA_p5_viability: Viability Assessment in the Tox21 HCT-116 p53 Agonism Beta-lactamase Assay, Phase 5 (AID 2283600)
In short: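 Viability is taken from cellular ATP content, measured by luciferase luminescence in the same wells after the beta-lactamase ratio read. Cells are seeded at 4000 per well and exposed to DMSO-dissolved compounds, diluted 217-fold, for 16 h.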

[7] = TOX21_p53_BLA_p4_viability: Viability Assessment in the Tox21 HCT-116 p53 Agonism Beta-lactamase Assay, Phase 4 (AID 2283597);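 note: hits lower the luminescence signal meaning cytotoxicity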
In short: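 Viability is taken as cellular ATP: after 16 h compound exposure of HCT116 cells and a 2 h room-temperature CCF4-AM substrate step, CellTiter-Glo reagent is added and luminescence is measured 30 min later.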

Measured: AC50

O=C(O)C(Br)CBr (stereo not drawn)
not listed: [6] | [7]
inactive: all other assays above

CCCCCCCCCCOC(=O)c1ccccc1C(=O)OCCCCCCCCCC
inactive: [1] | [2] | [3] | [4]

CC(=O)OC1CN2CCC1CC2 (stereo not drawn)
not listed: [7]
inactive: all other assays above

O=c1[nH]cc(N(CCCl)CCCl)c(=O)[nH]1
active: [3] 23 µM
not listed: [6]
inactive: all other assays above

CCCCN(N=O)C(=N)N[N+](=O)[O-]
active: [1] 57 µM | [3] 56.4 µM | [4] 55.2 µM
inactive: [2] | [6]

CC[C@H](OC(C)=O)C(C[C@H](C)NC)(c1ccccc1)c1ccccc1
active: [7] 51.1 µM
not listed: [6]
inactive: all other assays above

O=C(O)CCCO
not listed: [4] | [6]
inactive: all other assays above

ClC=CCCl
not listed: [6]
inactive: all other assays above

— PubChem BioAssay (EPA / NIEHS)
